Results filed as inconclusive are left out. Where a call stands in place of a potency, no number is given. Active and inactive are the calls of the source. The call rests on the fitted dose curve.
Further: nearly all actives have a fitted effect of over 45% in size.

The first assay is described as follows: p53 small molecule agonists, cell-based qHTS assay with human liver microsomes: qHTS cell viability counter screen (AID 1963579). The conditions noted are these: p53RE-bla HCT-116 viability, ATP luminescence, 16 h, HLM; series mostly up to 66 µM. The essentials:
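After the 460/530 nm beta-lactamase read, CellTiter-Glo was added to the same wells and luminescence measured after 30 min at room temperature, giving viability of p53RE-bla cells treated 16 h with compounds plus microsomes and NADPH.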
On the technique in general: qHTS replaces the single test concentration by a dilution series.
For `ClC(Cl)=C(c1ccc(Cl)cc1)c1ccc(Cl)cc1`, the Potency entry is “inactive”.
With `ClCCN1CCOCC1`, the Potency entry is “inactive”.
Take `C1CCC2CCCCC2C1` (configuration not stated): the Potency result was “inactive”.
The same measure, in the same setting: under `CC12CC1(C)C(=O)N(c1cc(Cl)cc(Cl)c1)C2=O` (configuration not stated) stands “inactive”; under `ClCc1cccnc1`, “inactive”; under `CNC(=O)O/N=C/C(C)(C)S(C)=O` (configuration not stated), “inactive”.
Take `CN(C)C(=O)Nc1ccc(Cl)cc1`: the Potency entry was “inactive”.
On to `Cc1ccccc1CCl`, for which the Potency result was “inactive”.
Still for that read-out and setting: under `CCOP(=S)(OCC)SCSc1cc(Cl)ccc1Cl` stands “inactive”.
The same measure, in the same setting: the result for `Nc1c(Br)cc([N+](=O)[O-])cc1[N+](=O)[O-]` reads “inactive”; that for `COC[C@@H](NC(C)=O)C(=O)NCc1ccccc1`, “inactive”.
Same read-out and setting: the result for `COc1cc(OC)nc(NC(=O)NS(=O)(=O)c2ncccc2C(=O)N(C)C)n1` reads “inactive”; that for `OCC(Br)CBr` (configuration not stated), “inactive”.
`c1ccc(C2CO2)cc1` (configuration not stated): the Potency entry was “inactive”.
As to `CCN(C)N=O`, the Potency entry is “inactive”.
On the same count and under the same terms, the result for `C=CC(=O)OCCO` reads “inactive”; that for `CCOP(OCC)OCC`, “inactive”.
Same read-out and setting: the result for `CC(=O)C1CCOC1=O` (configuration not stated) reads “inactive”; that for `C#CCOC(=O)/C=C(C)/C=C/CC(C)CCCC(C)C` (configuration not stated), “inactive”; that for `CCN(CC)C1CCCCC1`, “inactive”.
In the case of `CCCCC(CC)COC(=O)c1ccc(C(=O)OCC(CC)CCCC)c(C(=O)OCC(CC)CCCC)c1` (configuration not stated), the Potency entry was “inactive”.
With `O=C(CCl)CCl`, the Potency entry was “inactive”.
On the same count and under the same terms, the result for `CCCCN=C=O` reads “inactive”; that for `COc1nc(NC(C)C)nc(NC(C)C)n1`, “inactive”; that for `CCOc1cc(C=O)ccc1O`, “inactive”.
Take `Cl/C=C\CCl`: the Potency entry was “inactive”.
With `C=CC(=O)NC(C)(C)CC(C)=O`, the Potency result is “inactive”.
Take `Cc1ccc(N)cc1C`: the Potency result was “inactive”.
`CC(C)(Cl)Cl`: the Potency result was “inactive”.
Turning to `CCOS(C)(=O)=O`, the Potency entry is “inactive”.
Take `O=C([O-])c1ccccn1.O=C([O-])c1ccccn1.O=C([O-])c1ccccn1.[Cr+3]`: the Potency entry is “inactive”.
As for `BrCCc1ccccc1`, the Potency entry is “inactive”.
Take `COCC(=O)N(c1c(C)cccc1C)[C@H](C)C(=O)OC`: the Potency result is “inactive”.
The same measure, in the same setting: the result for `CN(C)C(=O)C(c1ccccc1)c1ccccc1` reads “inactive”.
As to `CN(CCCC(=O)c1cccnc1)N=O`, the Potency entry was “inactive”.
Regarding `COC(=O)[C@@H](N)CCCN/C(N)=N/[N+](=O)[O-]`, the Potency entry was “inactive”.
Take `CC[N+](=O)[O-]`: the Potency result was “inactive”.
Take `CCCCCCC1CCOC1=O` (configuration not stated): the Potency result was “inactive”.
For `O=[N+]([O-])c1ccccc1O`, the Potency entry is “inactive”.

A short description of the next assay: p53 small molecule agonists, cell-based qHTS assay with rat liver microsomes: qHTS cell viability counter screen (AID 1963580). The conditions noted are these: p53RE-bla HCT-116 + rat microsomes, ATP viability, 16 h; series mostly up to 66 µM. The procedure, abridged: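 p53RE-bla HCT-116 cells (4,000/well) rested 5 h at 37 C, then given Tox21 compounds in DMSO with rat liver microsomes (0.5 mg/mL final) plus NADPH (0.5 mg/mL final) for 16 h at 37 C. Viability read by CellTiter-Glo luminescence after 30 min at room temperature.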
For `ClC(Cl)=C(c1ccc(Cl)cc1)c1ccc(Cl)cc1`, the Potency entry was “inactive”.
For the compound `ClCCN1CCOCC1`, the Potency result is “inactive”.
As to `C1CCC2CCCCC2C1` (configuration not stated), the Potency result is “inactive”.
With `CC12CC1(C)C(=O)N(c1cc(Cl)cc(Cl)c1)C2=O` (configuration not stated), the Potency entry was “inactive”.
Consider `ClCc1cccnc1`, for which the Potency result was “inactive”.
Consider `CNC(=O)O/N=C/C(C)(C)S(C)=O` (configuration not stated), for which the Potency entry was “inactive”.
Take `CN(C)C(=O)Nc1ccc(Cl)cc1`: the Potency entry is “inactive”.
On to `Cc1ccccc1CCl`, for which the Potency result was “inactive”.
`CCOP(=S)(OCC)SCSc1cc(Cl)ccc1Cl`: the Potency entry was “inactive”.
On to `Nc1c(Br)cc([N+](=O)[O-])cc1[N+](=O)[O-]`, for which the Potency entry was “inactive”.
For the compound `COC[C@@H](NC(C)=O)C(=O)NCc1ccccc1`, the Potency result is “inactive”.
As for `COc1cc(OC)nc(NC(=O)NS(=O)(=O)c2ncccc2C(=O)N(C)C)n1`, the Potency result was “inactive”.
As for `OCC(Br)CBr` (configuration not stated), the Potency result was “inactive”.
For `c1ccc(C2CO2)cc1` (configuration not stated), the Potency result is “inactive”.
In the case of `CCN(C)N=O`, the Potency result was “inactive”.
As for `C=CC(=O)OCCO`, the Potency result was “inactive”.
`CCOP(OCC)OCC`: the Potency entry was “inactive”.
Turning to `CC(=O)C1CCOC1=O` (configuration not stated), the Potency entry is “inactive”.
With `C#CCOC(=O)/C=C(C)/C=C/CC(C)CCCC(C)C` (configuration not stated), the Potency entry is “inactive”.
`CCN(CC)C1CCCCC1`: the Potency result was “inactive”.
In the case of `CCCCC(CC)COC(=O)c1ccc(C(=O)OCC(CC)CCCC)c(C(=O)OCC(CC)CCCC)c1` (configuration not stated), the Potency entry was “inactive”.
Consider `O=C(CCl)CCl`, for which the Potency result was “inactive”.
In the case of `CCCCN=C=O`, the Potency entry is “inactive”.
On to `COc1nc(NC(C)C)nc(NC(C)C)n1`, for which the Potency result is “inactive”.
Consider `CCOc1cc(C=O)ccc1O`, for which the Potency result was “inactive”.
Still for that read-out and setting: under `Cl/C=C\CCl` stands “inactive”; under `C=CC(=O)NC(C)(C)CC(C)=O`, “inactive”; under `Cc1ccc(N)cc1C`, “inactive”.
Still for that read-out and setting: under `CC(C)(Cl)Cl` stands “inactive”; under `CCOS(C)(=O)=O`, “inactive”.
Regarding `O=C([O-])c1ccccn1.O=C([O-])c1ccccn1.O=C([O-])c1ccccn1.[Cr+3]`, the Potency entry was “inactive”.
The same measure, in the same setting: under `BrCCc1ccccc1` stands “inactive”; under `COCC(=O)N(c1c(C)cccc1C)[C@H](C)C(=O)OC`, “inactive”.
Regarding `CN(C)C(=O)C(c1ccccc1)c1ccccc1`, the Potency entry is “inactive”.
Regarding `CN(CCCC(=O)c1cccnc1)N=O`, the Potency result is “inactive”.
Same read-out and setting: the result for `COC(=O)[C@@H](N)CCCN/C(N)=N/[N+](=O)[O-]` reads “inactive”.
As for `CC[N+](=O)[O-]`, the Potency entry was “inactive”.
`CCCCCCC1CCOC1=O` (configuration not stated): the Potency result is “inactive”.
In the case of `O=[N+]([O-])c1ccccc1O`, the Potency result was “inactive”.

The nature of a further assay: p53 small molecule agonists, cell-based qHTS assay: qHTS cell viability counter screen (AID 1963581). Particulars: p53RE-bla HCT-116 viability, ATP luminescence, 16 h; series mostly up to 66 µM. The procedure, abridged:
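Compounds are pinned onto HCT-116 p53RE-bla cells and left 16 h at 37 C. Following the reporter FRET read, ATP is quantified by CellTiter-Glo luminescence after 30 min at room temperature.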
Take `ClC(Cl)=C(c1ccc(Cl)cc1)c1ccc(Cl)cc1`: the Potency result is “inactive”.
As for `ClCCN1CCOCC1`, the Potency result was “inactive”.
In the case of `C1CCC2CCCCC2C1` (configuration not stated), the Potency entry is “inactive”.
On to `CC12CC1(C)C(=O)N(c1cc(Cl)cc(Cl)c1)C2=O` (configuration not stated), for which the Potency result is “inactive”.
With `ClCc1cccnc1`, the Potency entry is “inactive”.
As for `CNC(=O)O/N=C/C(C)(C)S(C)=O` (configuration not stated), the Potency entry was “inactive”.
Regarding `CN(C)C(=O)Nc1ccc(Cl)cc1`, the Potency entry is “inactive”.
On the same count and under the same terms, the result for `Cc1ccccc1CCl` reads “inactive”; that for `CCOP(=S)(OCC)SCSc1cc(Cl)ccc1Cl`, “inactive”.
Still for that read-out and setting: under `Nc1c(Br)cc([N+](=O)[O-])cc1[N+](=O)[O-]` stands “inactive”.
With `COC[C@@H](NC(C)=O)C(=O)NCc1ccccc1`, the Potency entry is “inactive”.
Still for that read-out and setting: under `COc1cc(OC)nc(NC(=O)NS(=O)(=O)c2ncccc2C(=O)N(C)C)n1` stands “inactive”.
`OCC(Br)CBr` (configuration not stated): the Potency entry was “inactive”.
Same read-out and setting: under `c1ccc(C2CO2)cc1` (configuration not stated) stands “inactive”.
On the same count and under the same terms, the result for `CCN(C)N=O` reads “inactive”; that for `C=CC(=O)OCCO`, “inactive”; that for `CCOP(OCC)OCC`, “inactive”.
On to `CC(=O)C1CCOC1=O` (configuration not stated), for which the Potency result was “inactive”.
On to `C#CCOC(=O)/C=C(C)/C=C/CC(C)CCCC(C)C` (configuration not stated), for which the Potency result is “inactive”.
As for `CCN(CC)C1CCCCC1`, the Potency result was “inactive”.
As to `CCCCC(CC)COC(=O)c1ccc(C(=O)OCC(CC)CCCC)c(C(=O)OCC(CC)CCCC)c1` (configuration not stated), the Potency result is “inactive”.
Turning to `O=C(CCl)CCl`, the Potency entry is “inactive”.
For the compound `CCCCN=C=O`, the Potency entry was “inactive”.
Turning to `COc1nc(NC(C)C)nc(NC(C)C)n1`, the Potency entry is “inactive”.
For `CCOc1cc(C=O)ccc1O`, the Potency entry was “inactive”.
Consider `Cl/C=C\CCl`, for which the Potency entry was “inactive”.
On to `C=CC(=O)NC(C)(C)CC(C)=O`, for which the Potency result was “inactive”.
In the case of `Cc1ccc(N)cc1C`, the Potency entry is “inactive”.
The same measure, in the same setting: under `CC(C)(Cl)Cl` stands “inactive”; under `CCOS(C)(=O)=O`, “inactive”; under `O=C([O-])c1ccccn1.O=C([O-])c1ccccn1.O=C([O-])c1ccccn1.[Cr+3]`, “inactive”.
Same read-out and setting: under `BrCCc1ccccc1` stands “inactive”.
Turning to `COCC(=O)N(c1c(C)cccc1C)[C@H](C)C(=O)OC`, the Potency entry is “inactive”.
On to `CN(C)C(=O)C(c1ccccc1)c1ccccc1`, for which the Potency entry was “inactive”.
The same measure, in the same setting: the result for `CN(CCCC(=O)c1cccnc1)N=O` reads “inactive”; that for `COC(=O)[C@@H](N)CCCN/C(N)=N/[N+](=O)[O-]`, “inactive”.
Consider `CC[N+](=O)[O-]`, for which the Potency result is “inactive”.
Consider `CCCCCCC1CCOC1=O` (configuration not stated), for which the Potency entry was “inactive”.
Take `O=[N+]([O-])c1ccccc1O`: the Potency entry is “inactive”.
